{"source": "PubChem BioAssay (EPA / NIEHS)", "note": "The source made the active and inactive calls. How the source made its calls: active means hit-call score of the fitted dose curve at least 0.9, where 1 is the maximum; inactive means score below 0.9."}
{"assay": "APR_HepG2_MicrotubuleCSK_1hr: Apredica 1-hour HepG2 Assay for Microtubule CSK Stabilty (AID 2282669)", "settings": "HepG2 microtubule cytoskeleton imaging, actives raise or lower the signal", "experimental": "APR_HepG2_1hr is a cell-based, multiplexed-readout assay that uses HepG2, a human liver cell line, with measurements taken at 1 hour after chemical dosing in a 384-well plate.APR_HepG2_MicrotubuleCSK_1hr is one of 10 assay component(s) measured or calculated from the APR_HepG2_1hr assay. It is designed to make measurements of protein conformation, a form of conformation reporter, as detected with fluorescence intensity signals by HCS Fluorescent Imaging technology.Data from the assay component APR_HepG2_MicrotubuleCSK_1hr was analyzed into 1 assay endpoint. This assay endpoint, APR_HepG2_MicrotubuleCSK_1hr, was analyzed with bidirectional fitting relative to DMSO as the negative control and baseline of activity. Using a type of conformation reporter, measures of protein for gain or loss-of-signal activity can be used to understand the signaling at the cellular-level. Furthermore, this assay endpoint can be referred to as a primary readout, because this assay has produced multiple assay endpoints where this one serves a signaling function. To generalize the intended target to other relatable targets, this assay endpoint is annotated to the cell morphology intended target family, where the subfamily is cell conformation.\nCells were treated with dimethyl sulfoxide (DMSO) as a solvent control at a final concentration of 0.5% v/v or with compounds in DMSO with a resulting final DMSO concentration of 0.5% v/v. Compound treatment was done at concentrations of 0.39, 0.78, 1.56, 3.12, 6.24, 12.5, 25, 50, 100, and 200 uM in duplicate on each plate. Cells were treated with compounds for 1, 24, or 72 hr. Carbonyl […] m-chloro-phenylhydrazone (CCCP) and taxol were used as positive controls for mitochondrial function and cytoskeletal stability, respectively; DMSO served as the negative control for this experiment. Cells were fixed by the direct addition of 50 uL formaldehyde in Hank's Balanced Salt Solution (HBSS) to a final concentration of 3.7%. After incubation in the fixation medium for 30 min at room temperature (293-298 K), cells were rinsed twice with HBSS and treated with cell permeabilization buffer (16 uL of 0.5% Triton X-100) for 10 min at room temperature (293-298 K) before labeling. For mitochondrial membrane potential and mitochondrial measurements, pre-fixed cells were incubated with 50 uL of MitoTracker Red CMXRos (Invitrogen) at a concentration of 250 nM for 30 min before fixation. In the remaining cases, post-fixed cells were labeled by incubation with a multiplexed mixture of primary antibodies in HBSS for 60 min at room temperature (293-298 K) to detect immunoreactivity of c-Jun (1:500), phospho-histone H3 (1:100), phospho-histone H2A.x (1:200), p53 (1:400), alpha-tubulin (1:200) and Hoechst 33342 (2 ug/mL). Cells were labeled for multiplexed imaging on two separate plates: a) Hoechst 33342, MitoTracker Red, phospho-histone H3, and alpha-tubulin, and b) Hoechst 33342, phospho-histone H2A.x, and c-Jun. A final rinse with HBSS (50 uL) was performed before analysis. The primary and secondary antibodies for the proteins were phospho-histone H3 (rabbit anti-phospho-histone H3 and FITC-donkey anti-rabbit IgG), phospho-histone H2A.x (mouse anti-phospho-histone H2A.x and FITC-donkey anti-mouse IgG), c-Jun (rabbit anti-phospho-c-Jun and Cy3-donkey anti-rabbit IgG), p53 (sheep anti-p53 and Cy5-donkey anti-sheep IgG), alpha-tubulin (mouse anti-alpha-tubulin and Cy5-donkey anti-mouse IgG). These antibodies are available as the CellCiphr HepG2 assay kit (Millipore).Digital images of each well were captured using a Cellomics ArrayScan VTI (Thermo Scientific Cellomics) (0.8 NA objective, 0.63x optical coupler, and XF-93 filter set) at 20x magnification. The images were acquired using the autofocus feature of the ArrayScan instrument, which entails the following steps. First, the camera focuses on channel 1 (Hoechst 33342), where nuclei are identified. Second, a Z offset of 1 um is used for capturing mitochondria (MitoTracker Red). […]"}
{"compound": "Oc1cc(Cl)ccc1Oc1ccc(Cl)cc1Cl", "outcome": "inactive"}
{"compound": "CN1CSC(=S)N(C)C1", "outcome": "inactive"}
{"compound": "Clc1ccccc1-c1nnc(-c2ccccc2Cl)nn1", "outcome": "inactive"}
{"compound": "O=C(NC(=O)c1c(F)cccc1F)Nc1ccc(OC(F)(F)C(F)OC(F)(F)F)c(Cl)c1", "note": "(stereo not given)", "outcome": "inactive"}
{"compound": "CC(C)(C)C(O)/C(=C\\c1ccc(Cl)cc1Cl)n1cncn1", "note": "(stereo not given)", "outcome": "inactive"}
{"compound": "CC[C@H](C)[C@H]1O[C@]2(C=C[C@@H]1C)C[C@@H]1C[C@@H](C/C=C(\\C)[C@@H](O[C@H]3C[C@H](OC)[C@@H](O[C@H]4C[C@H](OC)[C@@H](O)[C@H](C)O4)[C@H](C)O3)[C@@H](C)/C=C/C=C3\\CO[C@@H]4[C@H](O)C(C)=C[C@@H](C(=O)O1)[C@]34O)O2", "note": "(tested in a mixture with another compound)", "outcome": "inactive"}
{"compound": "CCC(C)Nc1c([N+](=O)[O-])cc(C(C)(C)C)cc1[N+](=O)[O-]", "note": "(stereo not given)", "outcome": "inactive"}
{"compound": "CCC(C)(C)C(=O)OC1=C(c2ccc(Cl)cc2Cl)C(=O)OC12CCCCC2", "outcome": "inactive"}
{"compound": "O=[N+]([O-])c1c(Cl)c(Cl)c(Cl)c(Cl)c1Cl", "outcome": "inactive"}
{"compound": "CCS(=O)(=O)c1cccnc1S(=O)(=O)NC(=O)Nc1nc(OC)cc(OC)n1", "outcome": "inactive"}
{"compound": "C#CCN1C(=O)COc2cc(F)c(N3C(=O)C4=C(CCCC4)C3=O)cc21", "outcome": "inactive"}
{"compound": "Cc1cc(C)nc(NC(=O)NS(=O)(=O)c2ccccc2C(=O)OC2COC2)n1", "outcome": "inactive"}
{"compound": "O=[N+]([O-])/N=C1\\NCCN1Cc1ccc(Cl)nc1", "outcome": "inactive"}
{"compound": "CNC(=O)/C=C(\\C)OP(=O)(OC)OC", "outcome": "inactive"}
{"compound": "CCCN(CCC)c1c([N+](=O)[O-])cc(C(F)(F)F)cc1[N+](=O)[O-]", "outcome": "inactive"}
{"compound": "COc1cc(OC)nc(NC(=O)NS(=O)(=O)c2cc(NC=O)ccc2C(=O)N(C)C)n1", "outcome": "inactive"}
{"compound": "[2H]C1([2H])[n+]2ccccc2-c2cccc[n+]2C1([2H])[2H]", "outcome": "inactive"}
{"compound": "O=C(O)C(F)(F)C(F)(F)C(F)(F)C(F)(F)C(F)(F)C(F)(F)C(F)(F)F", "outcome": "inactive"}
{"compound": "CCOCN(C(=O)CCl)c1c(C)cccc1CC", "outcome": "inactive"}
{"compound": "COC(=O)c1ccccc1CS(=O)(=O)NC(=O)Nc1nc(OC)cc(OC)n1", "outcome": "inactive"}
{"compound": "COC(=O)c1ccccc1S(=O)(=O)NC(=O)Nc1nc(C)nc(OC)n1", "outcome": "inactive"}
{"compound": "C[C@H]1[C@H](c2ccc(Cl)cc2)SC(=O)N1C(=O)NC1CCCCC1", "outcome": "inactive"}
{"compound": "CCN(CC)C(=O)SCc1ccc(Cl)cc1", "outcome": "inactive"}
{"compound": "O=C(Nc1ccccc1)Nc1cnns1", "outcome": "inactive"}
{"compound": "CNC(=O)Oc1cccc(N=CN(C)C)c1", "outcome": "inactive"}
{"compound": "ClC1C(Cl)C(Cl)C(Cl)C(Cl)C1Cl", "note": "(stereo not given)", "outcome": "inactive"}
{"compound": "CCCN(CCOc1c(Cl)cc(Cl)cc1Cl)C(=O)n1ccnc1", "outcome": "inactive"}
{"compound": "N#CN", "outcome": "inactive"}
{"compound": "CNC(=O)CSP(=S)(OC)OC", "outcome": "inactive"}
{"compound": "O=S(=O)(O)C(F)(F)C(F)(F)C(F)(F)C(F)(F)C(F)(F)C(F)(F)C(F)(F)C(F)(F)F", "outcome": "inactive"}
{"compound": "CC1(c2ccc(Oc3ccccc3)cc2)OC(=O)N(Nc2ccccc2)C1=O", "note": "(stereo not given)", "outcome": "inactive"}
{"compound": "CCC(C)(NC(=O)c1cc(Cl)c(C)c(Cl)c1)C(=O)CCl", "note": "(stereo not given)", "outcome": "inactive"}
{"compound": "Cc1[nH]c(=O)n(C(C)(C)C)c(=O)c1Cl", "outcome": "inactive"}
{"compound": "COC(=O)c1ccccc1S(=O)(=O)NC(=O)N(C)c1nc(C)nc(OC)n1", "outcome": "inactive"}
{"compound": "CCc1ccc(C(=O)NN(C(=O)c2cc(C)cc(C)c2)C(C)(C)C)cc1", "outcome": "inactive"}
{"compound": "O=C(O)CCCOc1ccc(Cl)cc1Cl", "outcome": "inactive"}
{"compound": "CC(C)(C)C(O)C(Oc1ccc(Cl)cc1)n1cncn1", "note": "(stereo not given)", "outcome": "inactive"}
{"compound": "CC(C)OC(=O)Nc1cccc(Cl)c1", "outcome": "inactive"}
{"compound": "CNC(=O)Oc1ccccc1OC(C)C", "outcome": "inactive"}
{"compound": "Oc1ccc(Cl)cc1Cc1ccccc1", "outcome": "inactive"}
